Experiment [1] in a line: NCI Yeast Anticancer Drug Screen. Data for the rad50 strain (AID 155).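 Also: 0% = growth of vehicle-only cultures of the same strain.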 The conditions noted are these: S. cerevisiae rad50 strain growth inhibition, active compounds read high. In a few lines: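 Inhibition values express reduced yeast growth in compound-treated cultures relative to vehicle-treated controls.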
Experiment [2] can be described thus: NCI Yeast Anticancer Drug Screen. Data for the mec2-1 strain (AID 157). The note with it: S. cerevisiae mec2-1 strain, active compounds read high. In outline:
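Strain: mec2-1 (DNA repair/cell cycle alteration). Compound exposure, then growth measured; inhibition expressed relative to vehicle.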

A short description of experiment [3]: NCI Yeast Anticancer Drug Screen. Data for the sgs1 mgt1 strain (AID 161).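 Also: 0% = growth of cultures given vehicle only.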 The conditions noted are these: S. cerevisiae sgs1 mgt1 strain, active compounds read high. In a few lines:
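Mutant yeast exposed to compound; growth scored against vehicle-only wells.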

The nature of experiment [4]: NCI Yeast Anticancer Drug Screen. Data for the cln2 rad14 strain (AID 165).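 Also: 0% = growth equal to vehicle treated cultures.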 The conditions noted are these: S. cerevisiae cln2 rad14 strain, active compounds read high. In a few lines:
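Compounds are applied to the cln2 rad14 yeast strain, and growth is then compared with that of vehicle-treated cultures to give inhibition.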

Experiment [5] can be described thus: NCI Yeast Anticancer Drug Screen. Data for the bub3 strain (AID 167). The note with it: S. cerevisiae bub3 mutant strain, active compounds read high. In outline:
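Steps: expose the mutant yeast strain to compound; grow alongside vehicle-treated cultures; measure growth; express inhibition against the vehicle cultures.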

The nature of experiment [6]: NCI Yeast Anticancer Drug Screen. Data for the mlh1 rad18 strain (AID 175). The note with it: S. cerevisiae mlh1 rad18 strain growth inhibition, active compounds read high. In a few lines:
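Read-out is yeast growth inhibition, calculated against vehicle-only controls. The compound was applied to a strain engineered with DNA damage repair alterations.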

Where [7] appears, read: at 5.0 µM (retest, dose inferred, filed as 0.5).
The mark [8] stands for this setting: at 50.0 µM (retest, dose inferred, filed as 5.0).

SMILES strings stand for the structures. About 79,000 compounds went through this panel and 15% of them were active in at least one assay; those are over-represented in the sample as a whole. A number with no mark means an inactive call. The source made the active and inactive calls. Rule as the data show it: active = growth inhibition above about 70%; inactive = the rest.

In the case of `OC(COc1ccc(Cl)cc1)COc1ccc(Cl)cc1`, the growth inhibition was 0% in experiment [1] (setting [7]); 92% (active) in experiment [1] (setting [8]); 98.4% (active) in experiment [1] (at 50.0 µM); -3% in experiment [2] (setting [7]); 91% (active) in experiment [2] (setting [8]); 99.4% (active) in experiment [2] (at 50.0 µM). The growth inhibition in experiment [3] (setting [7]) is -3%; in experiment [3] (setting [8]), 86% (active); in experiment [3] (at 50.0 µM) it was 99.4% (active); in experiment [4] (setting [7]), -19%; in experiment [4] (setting [8]) it was 86% (active); in experiment [4] (at 50.0 µM), 99% (active). Further, the growth inhibition in experiment [5] (setting [7]) was -8%; in experiment [5] (setting [8]), 92% (active); in experiment [5] (at 50.0 µM) it was 99.5% (active); in experiment [6] (setting [7]), 0%; in experiment [6] (setting [8]), 93% (active); in experiment [6] (at 50.0 µM) it was 99.3% (active).

With `CCN(CC)CCNc1ccc(C)c2sc3ccc(OC)cc3c(=O)c12`, the growth inhibition is 32% in experiment [1] (setting [7]); 94% (active) in experiment [1] (setting [8]); 90.7% (active) in experiment [1] (at 50.0 µM); 22% in experiment [2] (setting [7]); 97% (active) in experiment [2] (setting [8]); 89.2% (active) in experiment [2] (at 50.0 µM). Besides, the growth inhibition in experiment [3] (setting [7]) is 23%; in experiment [3] (setting [8]) it was 98% (active); in experiment [3] (at 50.0 µM), 17.2%; in experiment [4] (setting [7]) it was 16%; in experiment [4] (setting [8]), 87% (active); in experiment [4] (at 50.0 µM), 30.9%. The growth inhibition in experiment [5] (setting [7]) is 31%; in experiment [5] (setting [8]), 99% (active); in experiment [5] (at 50.0 µM) it was 1%; in experiment [6] (setting [7]) it was 32%; in experiment [6] (setting [8]) it was 98% (active); in experiment [6] (at 50.0 µM), 93% (active).

Take `C#CC(O)c1ccc(Cl)cc1Cl` (stereo not given): the growth inhibition was 9% in experiment [1] (setting [7]); 96% (active) in experiment [1] (setting [8]); 99% (active) in experiment [1] (at 50.0 µM); -2% in experiment [2] (setting [7]); 95% (active) in experiment [2] (setting [8]); 99.5% (active) in experiment [2] (at 50.0 µM). Further, the growth inhibition in experiment [3] (setting [7]) was 0%; in experiment [3] (setting [8]), 92% (active); in experiment [3] (at 50.0 µM), 95.3% (active); in experiment [4] (setting [7]), -1%; in experiment [4] (setting [8]), 94% (active); in experiment [4] (at 50.0 µM) it was 99.2% (active). Also, the growth inhibition in experiment [5] (setting [7]) is 5%; in experiment [5] (setting [8]) it was 96% (active); in experiment [5] (at 50.0 µM), 99% (active); in experiment [6] (setting [7]), 6%; in experiment [6] (setting [8]) it was 98% (active); in experiment [6] (at 50.0 µM) it was 99.1% (active).

As for `Oc1cc(O)c2c(c1)OC(c1ccc(O)c(O)c1)C(OC1(c3cc(O)c(O)c(O)c3)Oc3cc(O)cc(O)c3C(O)C1O)C2` (stereo not given), the growth inhibition in experiment [1] (setting [7]) is -4%; in experiment [1] (setting [8]), 17%; in experiment [1] (at 50.0 µM), -3.85%; in experiment [2] (setting [7]), -5%; in experiment [2] (setting [8]), -27%; in experiment [2] (at 50.0 µM), -18.2%. The growth inhibition in experiment [3] (setting [7]) is -14%; in experiment [3] (setting [8]), 6%; in experiment [3] (at 50.0 µM), -15.9%; in experiment [4] (setting [7]), -31%; in experiment [4] (setting [8]) it was 4%; in experiment [4] (at 50.0 µM), -9.25%. The growth inhibition was 8% in experiment [5] (setting [7]); -4% in experiment [5] (setting [8]); -33.5% in experiment [5] (at 50.0 µM); -5% in experiment [6] (setting [7]); 12% in experiment [6] (setting [8]); 42.5% in experiment [6] (at 50.0 µM).

As to `COc1ccc2c(c1)CCn1c(C)c(COC(=O)NC(C)C)c(COC(=O)NC(C)C)c1-2`, the growth inhibition is 17% in experiment [1] (setting [7]); 98% (active) in experiment [1] (setting [8]); 88.7% (active) in experiment [1] (at 50.0 µM); 0% in experiment [2] (setting [7]); 98% (active) in experiment [2] (setting [8]); 92.3% (active) in experiment [2] (at 50.0 µM). For the same compound, the growth inhibition in experiment [3] (setting [7]) is 33%; in experiment [3] (setting [8]) it was 98% (active); in experiment [3] (at 50.0 µM), 89.2% (active); in experiment [4] (setting [7]), 10%; in experiment [4] (setting [8]), 97% (active); in experiment [4] (at 50.0 µM), 90.3% (active). Also, the growth inhibition in experiment [5] (setting [7]) is 15%; in experiment [5] (setting [8]), 98% (active); in experiment [5] (at 50.0 µM), 88.7% (active); in experiment [6] (setting [7]), 17%; in experiment [6] (setting [8]) it was 98% (active); in experiment [6] (at 50.0 µM) it was 87.7% (active).

`CCCCCCCCCCCC[N+](C)(CCS(=O)(=O)[O-])Cc1ccccc1` (stereo not given): the growth inhibition in experiment [1] (setting [7]) was -1%; in experiment [1] (setting [8]), 51%; in experiment [1] (at 50.0 µM), 98.2% (active); in experiment [2] (setting [7]) it was 6%; in experiment [2] (setting [8]), 74% (active); in experiment [2] (at 50.0 µM), 99.2% (active). The growth inhibition in experiment [3] (setting [7]) is 1%; in experiment [3] (setting [8]), 36%; in experiment [3] (at 50.0 µM), 41.9%; in experiment [4] (setting [7]), 2%; in experiment [4] (setting [8]) it was 66%; in experiment [4] (at 50.0 µM) it was 77.5% (active). The growth inhibition was -2% in experiment [5] (setting [7]); 61% in experiment [5] (setting [8]); 72.1% (active) in experiment [5] (at 50.0 µM); -2% in experiment [6] (setting [7]); 97% (active) in experiment [6] (setting [8]); 99.2% (active) in experiment [6] (at 50.0 µM).

For the compound `C/C(=N\OC(=O)c1ccccc1)[N+](=O)[O-]`, the growth inhibition is -50% in experiment [1] (setting [7]); 98% (active) in experiment [1] (setting [8]); 88.1% (active) in experiment [1] (at 50.0 µM); -6% in experiment [2] (setting [7]); 100% (active) in experiment [2] (setting [8]); 77.8% (active) in experiment [2] (at 50.0 µM). The growth inhibition in experiment [3] (setting [7]) is -11%; in experiment [3] (setting [8]) it was 99% (active); in experiment [3] (at 50.0 µM) it was 72% (active); in experiment [4] (setting [7]), -27%; in experiment [4] (setting [8]), 99% (active); in experiment [4] (at 50.0 µM), 81.8% (active). The growth inhibition in experiment [5] (setting [7]) was -61%; in experiment [5] (setting [8]) it was 85% (active); in experiment [5] (at 50.0 µM) it was 56.9%; in experiment [6] (setting [7]), -54%; in experiment [6] (setting [8]), 98% (active); in experiment [6] (at 50.0 µM), 65.4%.

With `Cn1c(=O)cc2c3c(ccc(C(=O)O)c31)C(=O)c1ccccc1-2`, the growth inhibition in experiment [1] (setting [7]) is 40%; in experiment [1] (setting [8]), 34%; in experiment [1] (at 50.0 µM), 80.2% (active); in experiment [2] (setting [7]) it was 10%; in experiment [2] (setting [8]), 50%; in experiment [2] (at 50.0 µM), 36.2%. For the same compound, the growth inhibition in experiment [3] (setting [7]) is 2%; in experiment [3] (setting [8]) it was 27%; in experiment [3] (at 50.0 µM) it was 45.1%; in experiment [4] (setting [7]), -8%; in experiment [4] (setting [8]) it was 22%; in experiment [4] (at 50.0 µM) it was 16.5%. Besides, the growth inhibition was 1% in experiment [5] (setting [7]); 62% in experiment [5] (setting [8]); 61.8% in experiment [5] (at 50.0 µM); 12% in experiment [6] (setting [7]); 50% in experiment [6] (setting [8]); 51.7% in experiment [6] (at 50.0 µM).

In the case of `O=C(NCCCCC(NC(=O)OCc1ccccc1)C(=O)Nc1ccc(Nc2ccc(NC(=O)C(CCCCNC(=O)OCc3ccccc3)NC(=O)OCc3ccccc3)cc2)cc1)OCc1ccccc1` (stereo not given), the growth inhibition is 0% in experiment [1] (setting [7]); -12% in experiment [1] (setting [8]); 99% (active) in experiment [1] (at 50.0 µM); -3% in experiment [2] (setting [7]); -13% in experiment [2] (setting [8]); 99.5% (active) in experiment [2] (at 50.0 µM). Further, the growth inhibition in experiment [3] (setting [7]) is -2%; in experiment [3] (setting [8]), -29%; in experiment [3] (at 50.0 µM), 99.4% (active); in experiment [4] (setting [7]), -1%; in experiment [4] (setting [8]), 0%; in experiment [4] (at 50.0 µM), 87.7% (active). For the same compound, the growth inhibition is 2% in experiment [5] (setting [7]); 34% in experiment [5] (setting [8]); 99.1% (active) in experiment [5] (at 50.0 µM); -1% in experiment [6] (setting [7]); -12% in experiment [6] (setting [8]); 98.4% (active) in experiment [6] (at 50.0 µM).

As for `CC(NC(=O)OCc1ccccc1)C(=O)NNc1ccccc1Cl` (stereo not given), the growth inhibition in experiment [1] (setting [7]) is 88% (active); in experiment [1] (setting [8]) it was 96% (active); in experiment [1] (at 50.0 µM), 97.5% (active); in experiment [2] (setting [7]), 9%; in experiment [2] (setting [8]) it was 99% (active); in experiment [2] (at 50.0 µM), 96.8% (active). In addition, the growth inhibition is 49% in experiment [3] (setting [7]); 99% (active) in experiment [3] (setting [8]); 91.4% (active) in experiment [3] (at 50.0 µM); 29% in experiment [4] (setting [7]); 68% in experiment [4] (setting [8]); 98.2% (active) in experiment [4] (at 50.0 µM). Moreover, the growth inhibition is 73% (active) in experiment [5] (setting [7]); 42% in experiment [5] (setting [8]); 97.5% (active) in experiment [5] (at 50.0 µM); 96% (active) in experiment [6] (setting [7]); 99% (active) in experiment [6] (setting [8]); 97.5% (active) in experiment [6] (at 50.0 µM).

The values are drawn from PubChem BioAssay (NCI).
